# Source: PubChem BioAssay (NCATS)
# “And” between values parts separate entries of the source, which are not always exact repeats. Equal values may be shown once. Records with an inconclusive call do not appear. Where a call stands in place of a potency, no number is given. The source made the active and inactive calls. Unless noted, the call rests on the fitted dose curve.
# Legend:
# [1] = target: Androgen receptor (Homo sapiens) (UniProt P10275); assay: qHTS assay for small molecule agonists of androgen receptor signaling (AID 588515; active means well fitted curve in the direction sought with a large enough effect in the signal ratio, with a control signal flat; the % refers to the signal ratio); conditions: AR-UAS-bla HEK293, beta-lactamase ratio, agonist 16 h; stronger effect = higher value
# Method in brief: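 Stimulation of an AR-responsive β-lactamase reporter in GripTite HEK293 cells was measured after 16 h compound exposure at 37 °C, via CCF4 fluorescence after 2 h RT. EC50 from Hill fits, normalized to R1881 at 30 nM.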
# [2] = target: Vitamin D3 receptor (Homo sapiens) (UniProt P11473); assay: qHTS assay for small molecule antagonists of vitamin D receptor signaling (AID 588541); conditions: HEK293T VDR-UAS-bla, beta-lactamase ratio, antagonist mode; series mostly up to 76.7 µM;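 further: receptor activated by calcitriol during compound treatment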
# Method in brief: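 VDR-UAS-bla HEK293T cells in 2% charcoal-stripped FBS were stimulated with 1-alpha,25-dihydroxyvitamin D3 (3 nM final) plus compound for 16 h at 37 C. The beta-lactamase CCF4 readout was normalized to 50 nM agonist and DMSO, and Hill fits gave IC50.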
# [3] = qHTS assay for small molecule agonists of the antioxidant response element (ARE) signaling pathway (AID 651741; active means well fitted activation curve with a large enough effect in the signal ratio; the % refers to the signal ratio; further: potency means the concentration at half of the fitted maximal effect); conditions: HepG2 ARE-bla reporter, beta-lactamase FRET ratio, 16 h; series mostly up to 96 µM
# Method in brief: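 HepG2 ARE-bla reporter cells, 2,000/well; 5 h settle at 37 C/5% CO2; compound pin transfer (23 nL, DMSO); 16 h at 37 C; LiveBLAzer B/G FRET substrate, 2 h RT; fluorescence intensity read.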
# [4] = target: Androgen receptor (Homo sapiens) (UniProt P10275); assay: qHTS assay for small molecule antagonists of androgen receptor signaling (AID 588516; active means well fitted curve in the direction sought with a large enough effect in the signal ratio, with a control signal flat, not every such curve was filed as active; the % refers to the signal ratio); conditions: AR-UAS-bla HEK293, beta-lactamase ratio, antagonist mode, 16 h; series mostly up to 76.8 µM
# Method in brief: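 AR-UAS-bla GripTite HEK 293 cells (2000/well) treated with compound titrations plus 10 nM R1881 for 16 h at 37C. Beta-lactamase read by CCF4 FRET (460/530 nm); IC50 from Hill fits, normalized to R1881 and DMSO control wells.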
# [5] = qHTS assay for small molecule antagonists of peroxisome proliferator-activated receptor delta signaling (AID 588535; active means well fitted inhibition curve with a large enough effect in the signal ratio, with a control signal flat, not every such curve was filed as active; the % refers to the signal ratio;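 on max response: cells co-treated with a PPAR-delta agonist as stimulator during compound exposure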); conditions: HEK293T PPARd-UAS-bla, beta-lactamase FRET ratio, 18 h; 460 nm channel
# Method in brief: (§1)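 Beta-lactamase reporter read-out (405 nm excitation, 460/530 nm emission) after CCF4 loading for 2 hrs at RT. HEK293T PPAR-delta-UAS-bla cells, 2% charcoal/dextran FBS, compounds for 18 hrs at 37 C. Hill fit gave IC50 and efficacy.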
# [6] = target: Peroxisome proliferator-activated receptor delta (Homo sapiens) (UniProt Q03181); assay: as above; conditions: HEK293T PPARd-UAS-bla, beta-lactamase FRET ratio, 18 h; series mostly up to 76.7 µM
# Method in brief: as §1
# [7] = target: Peroxisome proliferator-activated receptor gamma (Homo sapiens) (UniProt P37231); assay: qHTS assay for small molecule antagonists of peroxisome proliferator-activated receptor gamma signaling (AID 588537; active means well fitted inhibition curve with a large enough effect in the signal ratio, with a control signal flat, not every such curve was filed as active; the % refers to the signal ratio;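 further: reporter cells co-stimulated with 50 nM rosiglitazone agonist during compound treatment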); conditions: HEK293 PPARg-UAS-bla, beta-lactamase ratio, antagonist mode; series mostly up to 76.8 µM
# Method in brief: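 Read-out: CCF4 fluorescence (ex 405, em 460/530 nm) after 2 h at RT. Cells were HEK293 carrying a UAS-bla reporter and treated 16 h at 37 C with compound plus rosiglitazone (50 nM final). Normalized to rosiglitazone and DMSO.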
# [8] = target: Bile acid receptor (Homo sapiens) (UniProt Q96RI1); assay: qHTS assay for small molecule antagonists of farnesoid X receptor signaling (AID 588526); conditions: HEK293T FXR-UAS-bla, beta-lactamase ratio, antagonist mode; series mostly up to 76.7 µM
# Method in brief: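 Antagonist mode: titrated compounds tested against chenodeoxycholic acid stimulation (normalized to 50 uM CDCA and DMSO) in GeneBLAzer HEK293T cells for 16 h. Beta-lactamase read by CCF4 fluorescence; IC50 from Hill fits.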
# [9] = target: Bile acid receptor (Homo sapiens) (UniProt Q96RI1); assay: qHTS assay for small molecule agonists of farnesoid X receptor signaling (AID 588527); conditions: HEK293T FXR-UAS-bla, beta-lactamase ratio, 16 h; activation: stronger effect = higher value
# Method in brief: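 Agonist-mode beta-lactamase reporter in GeneBLAzer FXR-UAS-bla HEK293T cells, titration up to 92 uM, 16 h exposure at 37 C, CCF4 fluorescence. Response scaled to DMSO (0%) and 100 uM chenodeoxycholic acid (100%), then Hill-fitted for EC50 and efficacy.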
# [10] = qHTS assay for small molecule activators of the human pregnane X receptor (PXR) signaling pathway (AID 720659; call rule not given here); conditions: DPX-2 HepG2 CYP3A4-luciferase, 24 h; series mostly up to 92.3 µM
# [11] = target: Tumor necrosis factor (Homo sapiens) (UniProt P01375); assay: qHTS assay to identify small molecules that stimulate Tumor Necrosis Factor-alpha (TNF-alpha) secretion (AID 651757; active means well fitted curve in the direction sought with a large enough effect in the signal ratio; the % refers to the signal ratio; further: potency means the concentration at half of the fitted maximal effect); conditions: Human cells, HTRF 665/615 ratio; series mostly up to 92.2 µM
# Method in brief: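 Using 3000 THP-1 cells per well, compounds and controls were applied for 17 hrs at 37 C. Detection followed with two labeled anti-TNF-alpha antibodies (cryptate donor, XL665 acceptor) for 3 hr at room temperature, measured by TR-FRET.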
# Chain of Bile acid receptor (Homo sapiens) (Q96RI1 whole entry, looked up): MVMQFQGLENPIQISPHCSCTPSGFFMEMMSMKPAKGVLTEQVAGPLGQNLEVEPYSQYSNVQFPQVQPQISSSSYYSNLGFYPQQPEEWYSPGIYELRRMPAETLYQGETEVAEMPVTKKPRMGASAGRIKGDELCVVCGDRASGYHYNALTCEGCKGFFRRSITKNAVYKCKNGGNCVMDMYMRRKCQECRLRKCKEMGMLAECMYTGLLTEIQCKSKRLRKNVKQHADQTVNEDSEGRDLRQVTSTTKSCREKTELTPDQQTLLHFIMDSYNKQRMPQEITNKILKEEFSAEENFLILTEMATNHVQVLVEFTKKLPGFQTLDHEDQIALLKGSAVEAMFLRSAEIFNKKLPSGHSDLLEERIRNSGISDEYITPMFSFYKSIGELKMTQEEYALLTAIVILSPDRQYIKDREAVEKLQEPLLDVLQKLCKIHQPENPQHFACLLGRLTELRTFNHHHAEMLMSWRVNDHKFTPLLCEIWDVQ
# Chain of Androgen receptor (Homo sapiens) (P10275 whole entry, looked up): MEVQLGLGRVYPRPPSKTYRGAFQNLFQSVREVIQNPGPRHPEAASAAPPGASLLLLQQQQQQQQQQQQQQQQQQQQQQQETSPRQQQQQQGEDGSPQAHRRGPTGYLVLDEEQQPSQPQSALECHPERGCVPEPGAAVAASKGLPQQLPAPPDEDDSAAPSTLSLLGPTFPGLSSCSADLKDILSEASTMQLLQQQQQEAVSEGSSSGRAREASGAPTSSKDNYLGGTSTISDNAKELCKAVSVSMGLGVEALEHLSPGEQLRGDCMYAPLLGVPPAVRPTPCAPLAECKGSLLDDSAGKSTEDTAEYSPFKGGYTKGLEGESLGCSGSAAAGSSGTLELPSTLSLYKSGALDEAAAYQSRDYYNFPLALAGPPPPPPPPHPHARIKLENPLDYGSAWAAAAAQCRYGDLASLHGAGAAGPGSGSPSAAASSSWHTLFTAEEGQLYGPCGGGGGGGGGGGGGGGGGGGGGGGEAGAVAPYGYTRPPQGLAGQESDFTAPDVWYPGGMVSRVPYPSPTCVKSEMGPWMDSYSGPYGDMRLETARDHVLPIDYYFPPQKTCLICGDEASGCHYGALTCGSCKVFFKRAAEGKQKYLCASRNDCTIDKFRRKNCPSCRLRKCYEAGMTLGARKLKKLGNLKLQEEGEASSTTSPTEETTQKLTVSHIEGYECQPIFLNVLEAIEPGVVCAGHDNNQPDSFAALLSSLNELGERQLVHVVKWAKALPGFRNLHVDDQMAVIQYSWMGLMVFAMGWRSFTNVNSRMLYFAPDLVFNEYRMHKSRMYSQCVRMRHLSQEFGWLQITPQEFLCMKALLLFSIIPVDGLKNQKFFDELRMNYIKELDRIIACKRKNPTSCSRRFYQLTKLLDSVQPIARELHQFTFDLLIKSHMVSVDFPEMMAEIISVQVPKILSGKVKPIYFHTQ
# Chain of Vitamin D3 receptor (Homo sapiens) (P11473 whole entry, looked up): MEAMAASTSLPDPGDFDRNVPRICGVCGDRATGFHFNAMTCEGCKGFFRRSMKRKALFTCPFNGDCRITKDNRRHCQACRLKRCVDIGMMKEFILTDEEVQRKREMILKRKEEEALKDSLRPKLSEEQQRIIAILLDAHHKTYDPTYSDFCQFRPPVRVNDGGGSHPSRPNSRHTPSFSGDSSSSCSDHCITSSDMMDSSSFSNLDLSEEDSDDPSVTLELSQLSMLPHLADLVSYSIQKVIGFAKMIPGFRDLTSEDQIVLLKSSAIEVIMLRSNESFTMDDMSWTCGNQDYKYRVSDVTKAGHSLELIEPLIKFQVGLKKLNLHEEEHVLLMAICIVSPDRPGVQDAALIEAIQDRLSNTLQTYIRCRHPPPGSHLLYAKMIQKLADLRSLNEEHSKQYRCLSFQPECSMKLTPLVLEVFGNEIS
# Chain of Peroxisome proliferator-activated receptor gamma (Homo sapiens) (P37231 whole entry, looked up): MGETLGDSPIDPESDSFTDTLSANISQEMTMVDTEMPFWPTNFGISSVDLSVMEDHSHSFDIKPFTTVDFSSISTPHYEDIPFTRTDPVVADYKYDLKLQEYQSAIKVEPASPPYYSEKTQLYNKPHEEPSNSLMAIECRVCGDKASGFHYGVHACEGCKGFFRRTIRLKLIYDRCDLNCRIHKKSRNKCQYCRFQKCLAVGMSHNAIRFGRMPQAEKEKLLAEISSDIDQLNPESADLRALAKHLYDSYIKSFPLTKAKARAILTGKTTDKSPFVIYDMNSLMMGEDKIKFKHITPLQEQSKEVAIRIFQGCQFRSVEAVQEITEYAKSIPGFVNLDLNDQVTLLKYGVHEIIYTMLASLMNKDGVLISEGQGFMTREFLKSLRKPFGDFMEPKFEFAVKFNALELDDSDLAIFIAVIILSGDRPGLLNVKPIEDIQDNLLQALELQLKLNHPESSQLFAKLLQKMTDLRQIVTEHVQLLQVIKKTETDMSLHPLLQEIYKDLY
# Chain of Peroxisome proliferator-activated receptor delta (Homo sapiens) (Q03181 whole entry, looked up): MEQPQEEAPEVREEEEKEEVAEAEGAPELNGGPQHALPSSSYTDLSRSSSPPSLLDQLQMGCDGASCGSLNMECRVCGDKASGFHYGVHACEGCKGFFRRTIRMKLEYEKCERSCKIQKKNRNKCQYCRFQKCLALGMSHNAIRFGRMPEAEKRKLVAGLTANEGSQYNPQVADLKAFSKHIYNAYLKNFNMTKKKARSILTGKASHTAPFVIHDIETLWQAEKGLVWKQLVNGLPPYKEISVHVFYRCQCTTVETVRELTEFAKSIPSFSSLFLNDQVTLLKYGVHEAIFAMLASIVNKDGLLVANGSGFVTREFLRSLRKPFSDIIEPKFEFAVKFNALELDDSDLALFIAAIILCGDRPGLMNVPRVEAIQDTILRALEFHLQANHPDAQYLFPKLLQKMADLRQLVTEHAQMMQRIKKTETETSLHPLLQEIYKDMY
# Chain of Tumor necrosis factor (Homo sapiens) (P01375 whole entry, looked up): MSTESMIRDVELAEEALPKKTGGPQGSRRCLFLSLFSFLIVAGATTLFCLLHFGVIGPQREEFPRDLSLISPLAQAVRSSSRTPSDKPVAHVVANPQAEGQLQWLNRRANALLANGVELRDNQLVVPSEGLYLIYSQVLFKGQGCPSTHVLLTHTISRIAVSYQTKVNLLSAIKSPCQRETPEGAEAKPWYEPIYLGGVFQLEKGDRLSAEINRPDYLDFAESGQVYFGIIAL
structure (smiles),measurement,setting,value
C[C@H]1[C@H](c2ccc(Cl)cc2)SC(=O)N1C(=O)NC1CCCCC1,activation,[1],-15.6% (inactive)
same,Potency,[2],inactive
same,Potency,[3],54.5 µM (active)
Cc1nn(-c2cc(NS(C)(=O)=O)c(Cl)cc2Cl)c(=O)n1C(F)F,activation,[1],-3.3% (inactive)
same,Potency,[4],inactive
same,max response,[5],-1.23%
same,Potency,[6],inactive
same,Potency,[7],inactive
same,Potency,[2],inactive
same,Potency,[3],inactive
Cc1cc(C)nc(NC(=O)NS(=O)(=O)c2ccccc2C(=O)OC2COC2)n1,activation,[1],-3.69% (inactive)
same,Potency,[4],inactive
same,Potency,[8],inactive
same,activation,[9],1.23% (inactive)
same,max response,[5],2.3%
same,Potency,[6],inactive
same,Potency,[7],inactive
same,Potency,[2],inactive
same,outcome,[10],inactive
CCC(C)n1c(=O)[nH]c(C)c(Br)c1=O (stereo not given),Potency,[2],inactive
same,outcome,[10],inactive
c1ccc2c(c1)c1cccc3ccc4cccc2c4c31,activation,[1],7.55% (inactive)
same,activation,[9],-3.29% (inactive) and 7.3% (inactive)
same,Potency,[3],6.86 µM (active)
same,Potency,[11],29.8 µM (active)
